This excerpt belongs to a sample that is enriched for hits.
KDM5B inh – Primary screen for KDM5B Histone Demethylases FDH-coupled qHTS; KDM5B demethylase, FDH-coupled NADH fluorescence (FDH is formaldehyde dehydrogenase); 2.6% of 220,000 active; Potency, µM (series often up to 57.7 µM), usual class: inhibitors; Lysine-specific demethylase 5B (Homo sapiens), Q9UGL1; active means well fitted inhibition curve with a large enough effect; further: nearly all actives have a fitted effect of over 70% in size
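Inhibition is measured as reduced NADH fluorescence generation from FDH coupling to formaldehyde release. Truncated KDM5BΔAP at 200 nM final acts on H3K4me3 peptide (12.5 µM in substrate mix) in pH 7.5 HEPES buffer with Tween-20, 30 min, room temperature.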
Of the large screens only hits and unclear results are named; the others gave an inactive call.

COc1ccc(C(=O)N[C@@H]2CN(c3ncccn3)C[C@H]2CN(C)C)cc1OC	KDM5B inh 28µM
O=C(NCCc1ccccc1)N1CC(Oc2ccccc2-c2nc(-c3ccccc3)no2)C1	KDM5B inh 25µM
O=C(CSc1n[nH]c(-c2ccccc2Cl)n1)Nc1cccc(F)c1	none
O=C(CSC1=NC2(CCCCC2)N=C1c1cccs1)NCc1ccc(F)cc1	none
COc1ccc(NC(=O)c2ccc(S(=O)(=O)N3CCOCC3)o2)cc1	none
CC(C)Cc1ccc(-c2cnc(CCC(=O)NC3=NCCS3)o2)cc1	none
CN(C)C(CNC(=O)c1cc(=O)c2cc(Cl)ccc2o1)c1cccs1 (configuration not stated)	none
CC(C)c1noc(-c2cccn3c(CNC(=O)c4cccc(Cl)c4)nnc23)n1	KDM5B inh 22µM
CC(Sc1nc(CN2CCOCC2)nc2ccccc12)C(=O)NC1CC1 (configuration not stated)	none
CN1C[C@@H](NC(=O)c2ccc(-c3ccccc3)cc2)C[C@H]1c1nc(-c2ccncc2)no1	none
CC(C)(C)c1ccc(CCC2OCC(C[N+]3(C)CCCCC3)O2)cc1 (configuration not stated)	none
O=C(NC1C[C@H]2CC[C@@H](C1)N2C(=O)CCCc1ccccc1)c1ccc(F)cc1 (some centres not stated)	none
CC(NC1CC1)c1ccc2ccccc2c1 (configuration not stated)	none
CN1CCN(c2ccc(CNC(=O)c3ccco3)cc2)CC1	none
Cc1cc(C)cc(NC(=O)c2csc3c2CCCC3)c1	none
C=CCNc1ccccc1C(=O)NC(C(=O)O)c1c(C)n[nH]c1C (configuration not stated)	KDM5B inh 28.2µM
COc1cc(CNc2nccc3c(=O)cc(N4CCOCC4)oc23)cc(OC)c1	KDM5B inh 28.2µM
O=C(Cc1c[nH]c2ncc(-c3ccncc3)cc12)NCc1cccnc1	none
COc1ncccc1-c1cc2c(ccn2C(C)C)c(C(=O)NCc2c(C)cc(C)[nH]c2=O)n1	none
Cc1cnc(CC2CCCN(C(=O)NC(C)(C)C)C2)n1Cc1ccc(F)cc1 (configuration not stated)	none
Cc1ccc(-c2ccc(=O)n(Cc3noc(C(=O)NCc4ccco4)n3)n2)cc1C	none
Cc1nc2scc(CC(=O)NCc3ccco3)n2c(=O)c1-c1cc(C)n(-c2ccccc2F)n1	KDM5B inh 28µM
Cc1ccc(NC(=O)C2CCN(c3cc(C(F)(F)F)ncn3)CC2)cc1	KDM5B inh 25.1µM
COc1ccc(C(=O)Nc2ccc(-c3noc([C@@H]4CCCN4Cc4ccccc4C)n3)cn2)cc1	KDM5B inh 32µM
O=C(c1cccs1)N1CCC(N2C(=O)C3(CCCCC3)C2c2ccncc2)CC1 (configuration not stated)	none
O=C(NCc1nnc2c(-c3nc(C4CC4)no3)cccn12)c1cccc(F)c1	KDM5B inh 25.1µM
COCc1nc2nccc(-c3ccc(Br)s3)n2n1	none
COc1ccc(-c2cc(NC(=O)c3cccs3)n(C3CCS(=O)(=O)C3)n2)cc1 (configuration not stated)	none
CCCCCCn1c(SCc2ccc(F)cc2)nc2c1c(=O)[nH]c(=O)n2C	none
COc1ccccc1/C=C1\Oc2cc(OS(C)(=O)=O)ccc2C1=O	none
C[C@]1(CO)[C@H]2Cc3sc(NC(=O)c4ccco4)nc3[C@@H](CC(=O)NCc3ccccc3)[C@]2(C)CC[C@H]1O	none
COCCNC(=O)c1nc2c(o1)CCN(Cc1ccc(OC)cc1)CC2	none
Cc1nn(-c2ccc(F)cc2F)c2c1C(C(=O)c1ccc(C(C)C)cc1)CC(=O)N2 (configuration not stated)	none
O=C(NCCc1cccnc1)c1ccccc1Cl	none
CC1=C[C@@H](CN2CCC(CO)CC2)[C@H](C(C)C)C[C@H]1Cc1nnc(-c2cccnc2)o1	none
COCC(=O)N1CC[C@@H](CC(=O)O)[C@@H](CCN2CCC(n3c(=O)[nH]c4ccccc43)CC2)C1	none
CC1=C(O[Si](C)(C)C)CC2C(=O)OC(=O)C2C1c1ccccc1 (configuration not stated)	none
Cc1c(C(=O)c2cccs2)oc2ccccc12	none
O=C(COc1cc(OCC(=O)N2CCNC2=O)c(Cl)cc1Cl)N1CCNC1=O	none
CCOC(=O)c1sc(NC(=O)c2cc(Cl)ccc2F)nc1C	none
Cc1cccc(Nc2nc(-c3ccc4c(c3)CCC(=O)N4)cs2)c1	none
COCCN1Cc2ccc(NCC(C)C)nc2C(C)(C(=O)NC2CC2)C1 (configuration not stated)	KDM5B inh 32µM
O=C(Nc1ccccc1)Nc1c(NC2CCCCC2)c2ccccc2oc1=O	none
COCCN[C@@H]1C[C@@H]2c3[nH]c4ccccc4c3C[C@@H](C(=O)OC)N2[C@H](c2cccc(OC)c2)C1	KDM5B inh 5.62µM
Cc1ccc(-c2nc(S(=O)(=O)c3ccc(F)cc3)c(N(C)C)o2)cc1	none
Cn1ncc2c(C(=O)NC3CC3)cc(-c3cccnc3)nc21	KDM5B inh 89µM
CC1=C[C@@H](CNc2ccccn2)[C@H](C(C)C)C[C@H]1Cc1nnc(-c2cncn2C)o1	KDM5B inh 35.5µM
CCCCN(Cc1ccccc1)c1ccc(NS(=O)(=O)c2ccc(CC)cc2)cc1C(=O)O	none
CN(C)C[C@@H]1CN(S(C)(=O)=O)C[C@H]1NC(=O)c1ccsc1	none
O=C(C1CC1)N1CCC(Cc2noc(-c3ccccc3)n2)C1 (configuration not stated)	none
COc1ccc(CN2CCN3C(=O)N(Cc4ccc(C)cc4)C[C@H]3C2)cn1	none
O=C1NCc2ccccc2CC12CCCN2Cc1ccnc2ccccc12 (configuration not stated)	KDM5B inh 50µM
CC(Sc1nc(CN2CCOCC2)nc2ccccc12)C(=O)Nc1ccc(F)cc1F (configuration not stated)	none
COc1cc(Nc2c(C#N)cnc3ccccc23)cc(OC)c1OC	none
O=C(Cn1ccn2nc(-c3ccccc3)c(CO)c2c1=O)Nc1ccccc1Cl	none
Cc1sc2nc(SCc3c(F)cccc3Cl)n(CCCN3CCOCC3)c(=O)c2c1C	none
CC(C)c1ccc(-c2nonc2NC(=O)c2cccs2)cc1	none
Cn1c(=O)c2c(nc(SCC(=O)N3CCOCC3)n2Cc2ccc(Cl)cc2Cl)n(C)c1=O	none
Cc1cc(Br)ccc1NC(=O)CSc1nc2cc([N+](=O)[O-])ccc2o1	none
Cc1cc(C(=O)N2CCN(S(=O)(=O)c3ccccc3Cl)CC2)c(C)n1Cc1cccs1	none
CCN1CCN(CC(=O)c2c(C)[nH]c3cc(C)ccc23)CC1	none
Brc1ccc(C2OCC3(CO2)CC2C=CC3C2)cc1 (configuration not stated)	none
COc1ccc2[nH]c(=O)c(CCC(=O)N3CCN(CC(C)C)CC3)cc2c1	KDM5B inh 28.2µM
O=C(NCc1coc(-c2cccs2)n1)c1cc(Cl)cc(Cl)c1	none
CCC(C(=O)Nc1ccc(OC)cc1)n1nnc(C(=O)OC)c1C(=O)OC (configuration not stated)	none
CC(=O)Nc1cccc(C(=O)NCCn2ccn3nc(-c4ccc(C)cc4C)cc3c2=O)c1	none
CCS(=O)(=O)N1CCCCCCNC(=O)[C@@H]2C[C@@H](C(=O)N3CCc4ccccc4C3)C[C@@H]21	none
COc1ccc(-c2noc(CC3CCN(C(=O)COc4cccc(C)c4)CC3)n2)cc1	none

Screening data as filed in PubChem.
